Measured values taken from PubChem BioAssay (EPA / NIEHS).
The source made the active and inactive calls. Rule for the calls: active = hit-call score of the fitted dose curve at least 0.9, where 1 is the maximum; inactive = score below 0.9.

Experiment: CCTE_Harrill_HTTr_Apoptosis_MCF7: CCTE's 6-hour Apoptosis Assessment for the High-Throughput Transcriptomics (HTTr) Platform, in MCF-7 cells cultured in DMEM + 10% fetal bovine serum, Harrill Lab (AID 2284011)
Outline: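 Apoptosis in MCF-7 cells grown in DMEM with 10% fetal bovine serum was scored after a six hour exposure by high content imaging of caspase-3/7 activation (CellEvent Caspase 3/7 Green), with DMSO serving as negative control and baseline.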

outcome, inactive:
C=C(C)[C@@H]1CC[C@@H](C)C[C@@H]1O
NC(N)=NC(=O)c1nc(Cl)c(N)nc1N
Cc1cccc(Nc2ccccc2C(=O)O)c1C
C=CCOc1nc(OCC=C)nc(OCC=C)n1
c1ccc2sc(SN(C3CCCCC3)C3CCCCC3)nc2c1
CCCCN
C#C[C@]1(O)CC[C@H]2[C@@H]3CCC4=Cc5oncc5C[C@]4(C)[C@H]3CC[C@@]21C
O=[N+]([O-])c1cc(C(F)(F)F)ccc1Cl
CCCOCC(C)O (stereo not drawn)
O=C[C@H](O)[C@H](O)[C@H](O)CO
S=C(S)NCCNC(=S)S
O=C(Nc1ccccc1)c1cc([N+](=O)[O-])ccc1Cl
COC(C)CCO (stereo not drawn)
COC(=O)C1=C(C)NC(C)=C(C(=O)OCCN(C)Cc2ccccc2)C1c1cccc([N+](=O)[O-])c1 (stereo not drawn)
O=c1cc(-c2ccccc2)oc2cc(O)cc(O)c12
C[C@]12CC[C@H]3[C@@H](CCC4=CC(=O)CC[C@@]43C)[C@@H]1CC[C@@H]2C(=O)CO
CCC(C)CCCC(C)(C)O (stereo not drawn)
Cc1ccc(C(C)C)cc1O
O=C(O)c1cn(C2CC2)c2cc(N3CCNCC3)c(F)cc2c1=O
BrC1CCC(Br)C(Br)CCC(Br)C(Br)CCC1Br (stereo not drawn)
Cc1ccc(C=O)s1
CC(CCO)CCc1ccccc1 (stereo not drawn)
Cc1c(Cl)c(=O)oc2cc(O)ccc12
COc1cc2ncnc(Nc3cccc(Cl)c3)c2cc1OC
O=C(O)CN(CCN(CC(=O)O)CC(=O)O)CCN(CC(=O)O)CC(=O)O
CC(C)C[C@H]1C(=O)N2CCC[C@H]2[C@]2(O)O[C@](NC(=O)[C@@H]3C=C4c5cccc6[nH]c(Br)c(c56)C[C@H]4N(C)C3)(C(C)C)C(=O)N12
CNC[C@H](O)c1cccc(O)c1
Cc1c(N(C)C)c(=O)n(-c2ccccc2)n1C
CC(CN1c2ccccc2Sc2ccccc21)N(C)C (stereo not drawn)
CC1CCC2CC1C2(C)C (stereo not drawn)
CC1=CCC(O)(C(C)C)CC1 (stereo not drawn)
CCCCCCCCCCCCCCCC(=O)O
CC(C)=CCCC(C)=CCCC(C)=CCO
Cc1ccc(C(=O)c2cc(O)c(O)c([N+](=O)[O-])c2)cc1
CNC(=O)Oc1ccc2c(c1)[C@]1(C)CCN(C)[C@@H]1N2C
CC(C)=CCO
CC(=O)OCC=Cc1ccccc1
CN1Cc2c(N)cccc2C(c2ccccc2)C1 (stereo not drawn)
